Shown are actives, neighbours in structure and some others; about 2.4% of the full set was active somewhere.
POLH inh: qHTS for Inhibitors of Polymerase Eta; DNA polymerase eta (Homo sapiens), Q9Y253; 1.2% of 390,000 active; Potency, µM (highest dose often 114 µM), inactives show at the top dose activity change, negative = inhibition, hits mostly inhibitors; recombinant Pol eta, fluorescent DNA replication assay; note: % is set by controls: 0 for no effect and ±100 for the full control effect
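Fluorescent replication assay: 50 nM final substrate added after a 15 min room-temperature compound preincubation with 10 nM enzyme. Signal taken at 0 min and again at 10 min.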
L3MBTL1 block: qHTS Assay for the Inhibitors of L3MBTL1. AlphaScreen L3MBTL1–H3K9me1 peptide binding. Potency, µM (top dose mostly 57.1 µM), inactives show top-dose activity, negative = inhibition, actives largely listed as inhibitors. 0.66% of 230,000 active; note: % is set by controls: 0 for no effect and ±100 for the full control effect; nearly all actives have a fitted effect of over 60% in size
Target sequence (Q9Y468 whole entry, looked up): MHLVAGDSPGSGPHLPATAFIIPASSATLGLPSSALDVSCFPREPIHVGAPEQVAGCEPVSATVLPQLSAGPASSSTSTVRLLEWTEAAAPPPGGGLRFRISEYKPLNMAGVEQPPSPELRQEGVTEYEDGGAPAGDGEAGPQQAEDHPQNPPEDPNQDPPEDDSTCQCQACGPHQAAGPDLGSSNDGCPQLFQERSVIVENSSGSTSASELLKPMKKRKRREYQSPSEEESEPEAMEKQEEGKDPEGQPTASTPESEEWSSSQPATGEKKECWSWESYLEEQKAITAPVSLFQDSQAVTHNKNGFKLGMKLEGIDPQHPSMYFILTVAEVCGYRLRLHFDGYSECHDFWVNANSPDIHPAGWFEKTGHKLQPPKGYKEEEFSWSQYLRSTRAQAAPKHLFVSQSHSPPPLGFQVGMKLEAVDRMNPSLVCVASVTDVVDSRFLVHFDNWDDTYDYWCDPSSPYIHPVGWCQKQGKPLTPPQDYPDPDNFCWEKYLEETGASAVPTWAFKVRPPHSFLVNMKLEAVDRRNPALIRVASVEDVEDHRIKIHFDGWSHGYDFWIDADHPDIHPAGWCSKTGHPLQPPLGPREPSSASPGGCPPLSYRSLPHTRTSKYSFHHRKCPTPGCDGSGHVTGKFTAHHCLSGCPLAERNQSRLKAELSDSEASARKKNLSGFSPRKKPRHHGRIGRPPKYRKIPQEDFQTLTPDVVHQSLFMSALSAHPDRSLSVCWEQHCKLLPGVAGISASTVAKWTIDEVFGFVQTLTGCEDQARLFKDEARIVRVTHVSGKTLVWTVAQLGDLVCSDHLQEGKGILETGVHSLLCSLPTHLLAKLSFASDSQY
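AlphaScreen proximity signal between nickel-chelate acceptor and streptavidin donor beads (final 10 ug/mL) reports binding of 50 nM L3MBTL1 to 75 nM biotin-H3 K9me1 peptide; complex incubated with compounds 30 min at room temperature; cefsulodin titration as control.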
POLB inh: qHTS Assay for Inhibitors of DNA Polymerase Beta; P06746; Pol beta primer extension/strand displacement, fluorescence kinetic; Potency, µM (series often up to 114 µM), for inactives: at the top dose activity change, negative = inhibition, hits mostly inhibitors; 1.3% of 340,000 active; AID 485314, 2010; note: % is set by controls: 0 for no effect and ±100 for the full control effect
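Curves were derived by four-parameter Hill fits of normalized qHTS data. The kinetic fluorescent primer-extension read was taken at 0 and 10 min after 50 nM substrate, following a 15 min room-temperature preincubation of 10 nM enzyme with compounds.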
POLI inh: qHTS for Inhibitors of Polymerase Iota. DNA polymerase iota (Homo sapiens), Q9UNA4. 1% of 390,000 active. Potency, µM (series often up to 115 µM), for inactives: top-dose activity, negative = inhibition, usual class: inhibitors. Pol iota fluorescent replication assay, 10 min
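Pol iota at 10 nM preincubated 15 min with compounds at room temperature; reaction started with fluorescent substrate, 50 nM final. Fluorescence read kinetically at 0 and 10 min; buffer-only wells as negative control.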
Pol kappa inh: qHTS for Inhibitors of Polymerase Kappa; DNA polymerase kappa (Homo sapiens), Q9UBT6; Potency, µM (series often up to 107 µM), for inactives: at the top dose activity, negative = inhibition, actives largely listed as inhibitors; 0.53% of 400,000 active; AID 588579, 2011; purified Pol kappa, fluorescent DNA synthesis assay, 10 min; note: % is set by controls: 0 for no effect and ±100 for the full control effect
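Inhibition of 10 nM Pol kappa is measured by a fluorescent read-out at 0 and 10 min following addition of 50 nM substrate (final), with a 15-min room-temperature compound preincubation.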
PGK validate: qHTS for inhibitors of Phosphogylcerate Kinase: Hit Validation Screen. shares compounds with Pol kappa inh. TbPGK coupled GAPDH assay, Kinase-Glo luminescence. Potency, µM (top dose mostly 57.5 µM), inactives show top-dose activity change, negative = inhibition, actives largely listed as inhibitors. 79% of 500 active. AID 686980, 2013; note: % is set by controls: 0 for no effect and ±100 for the full control effect; nearly all actives have a fitted effect of over 65% in size
Pol iota confirm: qHTS for Inhibitors of Polymerase Iota: Confirmatory Assay for Cherry-picked Compounds. Pol iota primer extension, TAMRA/BHQ fluorescence. 77% of 1,500 active. shares compounds with Pol kappa inh. Potency, µM, most hits filed as inhibitors
Active calls of the source: *; ? = inconclusive; · = no result shown; [ ] = remark or other dose. Calls come from the whole dose curve; as a rule, active = well fitted curve in the direction sought with a large enough effect; inconclusive = small, poorly fitted or top-dose-only effect, or another doubt; inactive = no such curve, though single readings can be large; an effect the other way counts as inactive or inconclusive. Potency is the fitted concentration of half-maximal effect.

SMILES	POLH inh	L3MBTL1 block	POLB inh	POLI inh	Pol kappa inh	PGK validate	others
COc1ccc(NC(=O)/C(C#N)=C/c2ccc(Br)o2)cc1	?	32µM*	10µM*	22µM*	79µM*	·	Pol iota confirm=?
O=C(Nc1ccc2oc(=O)ccc2c1)c1ccc(-c2cccc([N+](=O)[O-])c2)o1	32µM*	-12%	2.8µM*	47%	-9%	·	Pol iota confirm=21*
CC(C)c1ccc(N)c(S(=O)(=O)O)c1	0%	-22%	-8%	-1%	-18%	·
CC(C)C(C(=O)O)N1C(=O)/C(=C/C=C/c2ccco2)SC1=S (configuration not stated)	0.79µM*	1.8µM*	1.6µM*	1.1µM*	3.2µM*	2.6µM*
O=C(NCc1ccccc1)c1ccc(NC(=O)C2CCCC2)cc1	-18%	·	·	36%	0%	1%
Clc1ccc(-n2c(Cc3ccccc3)nnc2SCc2nc(-c3cccs3)no2)cc1	-22%	·	-1%	25%	8%	·
Cc1ccc(Cl)cc1-n1ncc2c(NCCC3=CCCCC3)ncnc21	-14%	·	-3%	?	-11%[60.1 µM]	·
Cc1cc(C=Nc2ccc(/C=C/c3ccnc4ccccc34)cc2)ccc1N(C)C	·	·	·	5%	4%	·
CSc1ccc(C=NNc2ccc(S(=O)(=O)Nc3ccccc3C(=O)O)cc2[N+](=O)[O-])cc1	?	20µM*	·	25µM*	?	4.1µM*
O=C1c2oc3ccccc3c(=O)c2C(c2cccc(O)c2)N1Cc1ccc(F)cc1 (configuration not stated)	1%	·	18%	-14%	-3%	·
Cc1ccc(C(=O)Nc2cccc(C(=O)O)c2)cc1	0%	·	3%	16%	-18%	·
COc1cccc(CNC(=O)Cn2cc3c(n2)-c2c(oc(C(=O)N4CCCC4)c2C)CC3)c1OC	-4%	·	-1%	20%	-7%	·
O=C(N/N=C/c1ccoc1)c1ccc(Cl)cc1	-2%	·	-6%	?	2%	·
O=C(c1coc(=O)c(Br)c1)N1CCC(C(O)(c2ccccc2)c2ccccc2)CC1	-18%	3%	-14%	18%	0%	·
Cn1c(SCC(=O)c2ccc3c(c2)Cc2ccccc2-3)nnc1-c1ccccc1	8.9µM*	4%	?	?	-6%	·	Pol iota confirm=42*
CC(C)(C)c1ccc(C(=O)Nc2cc(-c3nc4ccccc4o3)ccc2Cl)cc1	·	·	-11%	-4%	-8%	·
O=c1ccc2c(OCCCCOc3ccccc3)c3ccoc3cc2o1	·	·	·	·	0%[60.1 µM]	·
COc1ccc(-c2cc3nc(C)cc(N)n3n2)cc1	-20%	9%	0%	41%	-7%	9.2µM*
Cc1ccc(-c2cc(C(=O)N/N=C/c3c(C)nn(C)c3C)c3ccccc3n2)cc1C	?	·	?	22µM*	3%	·	Pol iota confirm=?
COc1ccc2oc(C(=O)OCC(=O)NCCc3ccccc3)c(C)c2c1	-13%	3%	·	-14%	-15%	·
COc1ccc(NC(=O)c2cc3ccccc3cc2OC)cc1OC	-12%	·	29%	-21%	-14%	·
COc1ccc(N=C2SC(C(N)=O)CC(=O)N2Cc2ccc3c(c2)OCO3)cc1 (configuration not stated)	28µM*	-24%	?	40µM*	89µM*	-21%
Cc1ccc(Nc2nc(N)nc(CSc3nnnn3-c3ccccc3)n2)cc1	?	-1%	22µM*	20µM*	-17%	·	Pol iota confirm=30*
Cc1noc(C)c1C(=O)N1CCC[C@@]2(CCN(C(c3ccccc3)c3ccccc3)C2)C1	·	·	·	·	2%[60.1 µM]	·
